Source: PubChem BioAssay (several laboratories)
PfHsp90 yeast 2 = inhibits growth of yeast expressing Plasmodium falciparum Hsp90; S. cerevisiae expressing PfHsp90, BacTiter-Glo ATP, 48 h; yeast lacking PDR1 and PDR3 efflux regulators; inhibition, % at 9.4 µM; hit rate 0.32% among 310,000; AID 504621;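 active = every replicate shows inhibition above about 80%, whatever the replicate mean, limit read from the data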;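 note: 0% = DMSO neutral controls and 100% = 20 µM radicicol positive controls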
tim23-1 inh = tim23-1 yeast growth inhibition; S. cerevisiae tim23-1 growth, BacTiter-Glo luminescence, 24 h; inhibition, % at 20 µM; hit rate 1.3% among 330,000;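 active = growth inhibition of the mutant yeast at or above 50%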;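 note: temperature-sensitive mutant grown at 25 °C; plate controls were DMSO-treated mutant yeast for no effect and medium wells lacking yeast for full effect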
tim10-1 inh = inhibits growth of tim10-1 mutant yeast; S. cerevisiae tim10-1 ts strain growth, BacTiter-Glo, 24 h; inhibition, % at 20 µM; hit rate 2.2% among 330,000;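 active = inhibition of at least 40%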;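 note: mutant grown at 25 °C; 0% = DMSO wells with yeast and 100% = wells holding no yeast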
TIM10 inh = growth inhibitors of TIM10 yeast strain. S. cerevisiae TIM10 strain growth, BacTiter-Glo luminescence, 24 h. inhibition, % at 10 µM. hit rate 1.4% among 330,000. AID 463195;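 active = inhibition of 40% or more at the single tested concentration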;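 note: wild-type TIM10 isogenic control strain grown at permissive 25 °C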
SKKanGAS inh = inhibitors of SKKanGAS S. pyogenes growth in kanamycin (SK-promoter or general growth effect); inhibition, % at 7.5 µM; hit rate 1.3% among 300,000; BacTiter-Glo, 6 h;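 active = mean replicate score, as percent of positive control median, at least 50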;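 note: strain carries kanamycin resistance gene driven by streptokinase promoter and grows in 40 µg/ml kanamycin; loss of luminescence reflects streptokinase promoter inhibition or plain growth inhibition; 0% = median of DMSO wells and 100% = positive control at its reference dose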
tim10-1 conf = tim10-1 yeast growth inhibition, confirmed; S. cerevisiae tim10-1 ts strain growth, BacTiter-Glo, 24 h; inhibition, % at 20 µM; hit rate 56% among 7,400; shares compounds with tim10-1 inh; AID 463213;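 active = inhibition of yeast growth at or above a set limit in either of two repeat tests at 20 µM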;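 note: tim10-1 mutant grown at permissive 25 °C to find synthetic lethal compounds; 0% = DMSO yeast wells and 100% = medium wells without yeast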
* hit, by the source's call; ? = inconclusive; · = no result given. Compounds with a hit are over-represented: about 4.4% of the library has one in this group of screens.

SMILES | PfHsp90 yeast 2 | tim23-1 inh | tim10-1 inh | TIM10 inh | SKKanGAS inh | tim10-1 conf
COc1ccccc1C/C(N)=N/OC(=O)c1ccco1 | -9 | 43 | 50* | 29 | 0 | 38*
CC(C)C1OC(c2cccc(NC(=O)c3cccs3)c2)OCC1(C)C (stereo not drawn) | -40 | 23 | 44* | 39 | 13 | 32*
CCC1=NN2C(=N)/C(=C\c3cccn3-c3cccc(Cl)c3)C(=O)N=C2S1 | 7 | 37 | 46* | 35 | 36 | 37*
CCC1Oc2ccc(C)cc2N(CC(=O)NCC2CCCO2)C1=O (stereo not drawn) | -14 | 4 | 0 | -10 | -1 | ·
O=C1NC(Cc2ccc(O)cc2)c2nc3ccc(F)cc3c(=O)n2-c2cc(Cl)ccc21 (stereo not drawn) | 10 | · | · | · | · | ·
COc1ccccc1CNCC(O)(c1ccc(F)cc1)c1ccc(F)cc1 | -2 | 14 | 28 | 15 | -1 | ·
COc1ccc(C/C(N)=N/OC(=O)Cc2ccccc2)cc1OC | 9 | 16 | 16 | -2 | 0 | ·
CSc1ccc(S(=O)(=O)NCc2ccccc2Cl)cc1 | -46 | 46 | 52* | 33 | -3 | 49*
OCCCNc1nc(-c2ccccc2)c2cc(Br)ccc2n1 | -69 | 32 | 48* | 17 | 3 | 36*
Cc1cccc(NC(=S)NNC(=O)c2csc(C(C)C)c2)c1 | 12 | 10 | 44* | 34 | 0 | 28
CCCCCCCCCCCCCCCC(=O)OC(CC(=O)O)C[N+](C)(C)C (stereo not drawn) | 109* | 4 | 64* | 5 | · | 22
N#CC(C#N)=c1ccc2c(c1)NC1(CCCCC1)N=2 | 42 | 44 | 46* | 29 | 19 | 42*
COc1ccc(NC(=O)CC2C(=O)N(c3cccc(C)c3)C(=O)N2C2CCCCC2)cc1 (stereo not drawn) | · | 23 | 40 | 11 | -1 | 23
C#CCN(C)CC/C=C1\c2ccccc2CSc2ccccc21 | 5 | 20 | 44* | 17 | 37 | 17
C=CCNC1=C(Cl)C(=O)N(Cc2ccccc2)C1=O | -4 | -9 | -34 | -31 | 2 | ·
O=C(O)c1cc2c([nH]c1=O)CCCC2 | -4 | 1 | 5 | -11 | 2 | ·
CC(C)Oc1ccc(CNC(=S)Nc2ccccc2)cc1Cl | -11 | 35 | 37 | 11 | -6 | ·
Cc1ccc(S(=O)(=O)N2CCC3(CC2)OCCN3S(=O)(=O)c2c(C)cc(C)cc2C)cc1 | -32 | -9 | 10 | 14 | -6 | ·
CCOc1cc(N2CCOCC2)c(OCC)cc1NC(=O)COC(=O)CCOc1ccc(C)cc1 | -1 | 45 | 41* | 39 | -9 | 29*
COc1ccc(-c2oc3ncnc(NCCCN(C)C)c3c2-c2ccc(OC)cc2)cc1 | -7 | 17 | 40* | 19 | 1 | 42*
CCOc1ccc(C(=O)CN2CCN(S(=O)(=O)c3ccc(Br)cc3)CC2)cc1 | · | 23 | 17 | 13 | 1 | ·
CCCSc1nsc(NC(=O)CC)n1 | 10 | 10 | 0 | 6 | 6 | ·
C#CCOC(=O)c1ccccc1C(=O)n1nnc2ccccc21 | -7 | 49 | 39 | 31 | 6 | ·
Cc1ccc2c(c1)/C(=N/OS(=O)(=O)c1ccccc1)CCS2 | · | 2 | 28 | 9 | 6 | ·
N#CC1=C(SCC(N)=O)NC2=C(C(=O)c3ccccc32)C1c1ccc(Cl)cc1 (stereo not drawn) | -29 | 27 | 44* | 29 | 6 | 27
SMILES | PfHsp90 yeast 2 | tim23-1 inh | tim10-1 inh | TIM10 inh | SKKanGAS inh | tim10-1 conf
Cc1cccc(NC(=O)c2ccc(S(=O)(=O)N3CCCCC3C)cc2)n1 (stereo not drawn) | -7 | 36 | 41* | 18 | 44 | 15
N#Cc1ccc(N)cc1OCCCN1CCCCC1 | 1 | · | · | · | · | ·
COc1ccccc1N=Cc1nc(-c2ccccc2)oc1OC(C)=O | 6 | 45 | 52* | 32 | 4 | 26
CC1(C)CCCN(C(=O)c2ccc3c(c2NCCO)C(=O)c2ccccc2C3=O)C1 | 5 | 43 | 43* | 28 | 4 | 22
O=C(NC(=S)Nc1cccc(C(F)(F)F)c1)c1csnn1 | -7 | 43 | 52* | 14 | 6 | 36*
O=C(NCCCN1CCOCC1)C(=O)N/N=C/c1ccccc1O | 5 | 0 | 15 | 4 | -2 | ·
Cc1ccc(C)c(S(=O)(=O)ON2C(=O)c3ccccc3C2=O)c1 | -8 | 13 | 70* | 26 | · | 52*
Cc1ccc(C)c2c1c1ccccc1n2C | -3 | -4 | 2 | 6 | -7 | ·
O=C(CSc1ccccc1)N1CCCC(N2CCN(c3cccc(Cl)c3)CC2)C1 (stereo not drawn) | · | 28 | 35 | 17 | 4 | ·
CCOC(=O)N1CCN(C(=O)COC(=O)c2cc(C)ccc2C)CC1 | 31 | 17 | 8 | 3 | · | ·
Cc1ccc(-c2nc(NCc3ccco3)c3ccccc3n2)cc1 | · | 48 | 34 | 33 | 5 | ·
O=c1c2ccccc2n(Cc2ccc(Cl)cc2)c(=O)n1Cc1ccco1 | 11 | 15 | 17 | 2 | 13 | ·
CC(C)(C)Cc1nc2ccccc2n1CCc1ccccc1 | -14 | 36 | 41* | 37 | 14 | 27
COC(=O)c1cn(-c2ccc(Cl)cc2)c(=O)c2ccccc12 | -22 | 39 | 44* | 25 | -5 | 29
N=c1n(Cc2ccccc2)c2ccccc2n1CC(O)COc1ccc(Cl)cc1Cl (stereo not drawn) | -24 | 7 | 40* | 18 | · | -1
O=C(NCc1ccccc1)c1nc(-c2cccs2)no1 | 0 | 12 | 40* | 5 | · | 38*
Nc1ccc(C(=O)Nc2ccccc2C(=O)O)cc1 | · | 17 | 16 | 14 | 7 | ·
OCCN1CCN(CC/C=C2/c3ccccc3Sc3ccc(Cl)cc32)CC1 | 4 | 12 | 44* | 32 | · | 26
CCS(=O)(=O)NCc1ccc2[nH]c3c(c2c1)CCCC3 | · | 7 | 23 | -3 | 23 | ·
CCCC1=Nc2cc(C(=O)N3CCC(C(=O)OCC)CC3)ccc2Sc2ccccc21 | 5 | 22 | 41* | -1 | 3 | -12
COc1ccc(Cl)cc1S(=O)(=O)NC(C)C(=O)NCc1ccc2c(c1)OCO2 (stereo not drawn) | -10 | 11 | 17 | -11 | -1 | ·
CCCCCc1ccc(OCCCC[n+]2ccccc2)c(CCCCC)c1 | 38 | -24 | 43* | -295 | ? | 32*
Cc1cc(Nc2nc3ccccc3nc2Cl)n(-c2ccccc2)n1 | -17 | 38 | 40 | 31 | -2 | 23
CCOC(=O)c1sc(=S)n(Cc2ccccc2)c1N | 0 | 22 | 42* | 16 | -7 | 40*
CCC1CCCCN1C(=O)CSc1nnc(-c2ccc(Cl)s2)o1 (stereo not drawn) | -5 | 42 | 51* | 9 | -1 | 24
